# Data reported in PubChem BioAssay (NCATS).
# Results filed as inconclusive are left out. The source made the active and inactive calls. The call rests on the fitted dose curve; in most records, active means well fitted cell-killing curve with a large enough effect; inconclusive means small, poorly fitted or top-dose-only effect, or effect the other way; inactive means no such curve, though single readings can be large or run the other way.
# Experiment: Quantitative High-Throughput drug screen in 47 multiple myeloma cell lines against the NCATS MIPE library collection: KMS12BM_JCRB cell viability assay (AID 1918971); further: nearly all actives have a fitted effect of over 35% in size
# Conditions: KMS12BM myeloma viability, CellTiter-Glo ATP, 48 h; series mostly up to 45.8 µM
# Excerpt: PI: Beverly A. Mock Ph.D.
# Laboratory of Cancer Biology and Genetics,
# Center for Cancer Research, National Cancer Institute,
# National Institute of Health, Bethesda, Maryland
# Drug resistance and disease progression are common in multiple myeloma (MM) patients, underscoring the need for new therapeutic combinations. […] We hypothesized that effective combinations would reduce MYC expression and enhance p16 activity. […] These preclinical data identify potentially useful drug combinations for evaluation in drug-resistant MM and reveal potential mechanisms of combined drug sensitivity.
# Described herein is the primary MIPE qHTS used to cherrypick compounds. Validated compounds were then further tested for potential synergistic activiy.
# [1] Peat TJ, Gaikwad SM, Dubois W, Gyabaah-Kessie N, Zhang S, Gorjifard S, Phyo Z, Andres M, Hughitt VK, Simpson RM, Miller MA, Girvin AT, Taylor A, Williams D, D'Antonio N, Zhang Y, Rajagopalan A, Flietner E, Wilson K, Zhang X, Shinn P, Klumpp-Thomas C, McKnight C, Itkin Z, Chen L, Kazandijian D, Zhang J, Michalowski AM, Simmons JK, Keats J, Thomas CJ, Mock BA. Drug combinations identified by high-throughput screening promote cell cycle transition and upregulate Smad pathways in myeloma. Cancer Lett. 2023 Aug 1;568:216284. doi: 10.1016/j.canlet.2023.216284. Epub 2023 Jun 24. PMID: 37356470; PMCID: PMC10408729.
# SEQUENCE No. (e.g., 1, 2, 3, etc.); […] (e.g., Cells, Incubation, Reagent, etc.); VALUE and DESCRIPTION.
# 1; Cells; 5 uL; white, solid bottom 1536-well Greiner assay plate.
# 2; Compounds; 23 nL; Kalypsis pin tool (Wako USA) equipped with a 1536-well pin head to transfer to the assay plates.
# 3; Incubation; 48 hours; 37C incubation.
# 4; Reagent;5uL; CellTiter Glo (Promega).
# 5; Detector; 425V; Luminescence; Viewlux PerkinElmer.
# NOTES (numbers refer to Sequence numbers above)
# 1. The cell-based screening methods employed in this study were like those previously published. Briefly, the corresponding myeloma cell lines were screened in 1,536-well plates with 500 cells, 5-uL per well for inhibition of cell viability (assessed by measuring ATP levels with CellTiterGlo).
# 2. NCATS MIPE 4.0 library of approved and investigational drugs were added using the Kalypsis pin tool. Wells treated with DMSO only for 100% viability and media only wells for 0% viability were used as controls.
# 3. The assay plates were covered and incubated for 48 hours in a 37C, 5% CO2 incubator with controlled humidity.
# 4. After 48 hours, CellTilter-GloTM luminescent substrate mix (Promega) reagent was added to the assay plate and plates we incubated for 5 min at room temperature.
# 5. Signal was measured as median relative luminescence units on a ViewLux (PerkinElmer) multiplate reader.
# [1] Heske CM, Davis MI, Baumgart JT, Wilson K, Gormally MV, Chen L, Zhang X, Ceribelli M, Duveau DY, Guha R, Ferrer M, Arnaldez FI, Ji J, Tran HL, Zhang Y, Mendoza A, Helman LJ, Thomas CJ. Matrix Screen Identifies Synergistic Combination of PARP Inhibitors and Nicotinamide Phosphoribosyltransferase (NAMPT) Inhibitors in Ewing Sarcoma. Clin Cancer Res. 2017 Dec 1;23(23):7301-7311. doi: 10.1158/1078-0432.CCR-17-1121. Epub 2017 Sep 12. PMID: 28899971; PMCID: PMC6636827.
# Potency means the concentration at half of the fitted maximal effect.
row,SMILES,Potency
1,CC(O)(CS(=O)(=O)c1ccc(F)cc1)C(=O)Nc1ccc(C#N)c(C(F)(F)F)c1 (configuration not stated),23.5 µM (active)
2,COC[C@@H](NC(C)=O)C(=O)NCc1ccccc1,inactive
3,C[C@@H]1O[C@@H](O[C@H]2C[C@@H](O)[C@]3(CO)[C@H]4[C@H](O)C[C@]5(C)[C@@H](C6=CC(=O)OC6)CC[C@]5(O)[C@@H]4CC[C@]3(O)C2)[C@H](O)[C@H](O)[C@H]1O,0.0662 µM (active)
4,COC1(CS(=O)c2ccccc2)CCN(CCc2c[nH]c3ccc(F)cc23)CC1 (configuration not stated),inactive
5,CN(C)[C@@H]1C(=O)C(C(N)=O)=C(O)[C@@]2(O)C(=O)C3=C(O)c4c(O)cccc4[C@@](C)(O)[C@H]3C[C@@H]12,4.18 µM (active)
6,N[C@@H](Cc1ccc(N(CCCl)CCCl)cc1)C(=O)O,16.6 µM (active)
7,COC[C@H]1OC(=O)c2coc3c2[C@@]1(C)C1=C(C3=O)C2CCC(=O)[C@@]2(C)C[C@H]1OC(C)=O (some centres not stated),10.5 µM (active)
8,C[C@@H]1[C@@H](CC(C[C@H]2O[C@@H]3O[C@]4(C)CC[C@@H]5[C@H](C)CC[C@@H]([C@H]2C)[C@@]35OO4)C[S+](=O)([O-])c2ccc(COC(=O)N(C)C)cc2)O[C@@H]2O[C@]3(C)CC[C@H]4[C@H](C)CC[C@@H]1[C@@]24OO3 (some centres not stated),0.148 µM (active)
9,Cc1sc2c(c1C)C(c1ccc(Cl)cc1)=N[C@@H](CC(=O)OC(C)(C)C)c1nnc(C)n1-2,0.187 µM (active)
10,Cc1cccc(C)c1NC(=O)CN1CCCC1=O,inactive
11,COc1ccc(C(CN(C)C)C2(O)CCCCC2)cc1 (configuration not stated),inactive
12,Cn1c(CCCC(=O)O)nc2cc(N(CCCl)CCCl)ccc21,7.43 µM (active)
13,CN(C)CCc1ccc(O)cc1,inactive
14,COc1ccc2c(c1OC)CN1CCc3cc4c(cc3C1C2)OCO4 (configuration not stated),18.7 µM (active)
15,CN(C)CCN(C)CCc1ccc(Cl)c(Cl)c1,inactive
16,Cn1cc(C2=C(c3cn(C4CCN(Cc5ccccn5)CC4)c4ccccc34)C(=O)NC2=O)c2ccccc21,23.5 µM (active)
17,COc1ccc(C(=O)c2c(C)n(CCN3CCOCC3)c3ccccc23)cc1,inactive
18,C[C@@H]1[C@@H](C(=O)C[C@H]2O[C@@H]3O[C@]4(C)CC[C@@H]5[C@H](C)CC[C@@H]([C@H]2C)[C@@]35OO4)O[C@@H]2O[C@]3(C)CC[C@H]4[C@H](C)CC[C@@H]1[C@@]24OO3,0.372 µM (active)
19,Fc1ccc(C(OCCN2CCN(CCCc3ccccc3)CC2)c2ccc(F)cc2)cc1,14.8 µM (active)
20,NCC1(CC(=O)O)CCCCC1,inactive
21,CNCC(O)c1ccc(O)cc1 (configuration not stated),inactive
22,C=C(C)[C@H]1Cc2c(ccc3c2O[C@@H]2COc4cc(OC)c(OC)cc4[C@@H]2C3=O)O1,2.64 µM (active)
